Experimental findings from the supplement of paper PMC7156485 are described below.

The structures appear in SMILES notation. ± gives the standard deviation of the averaged measurements.
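Note: TDF denotes transformed human dermal fibroblasts of mesenchymal origin.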

This experiment has as its system HCC1569. The experiment is described as follows: cell number relative to DMSO (% of DMSO); higher = more cells (less growth inhibition / toxicity). The note with it: concentration: 10 µM; 24 h. A digest of the protocol:
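H1.0 nuclear intensity or cell number is stated as percent of the plate control, based on the median of replicates, and HCC1569 values were smoothed for positional effects. These came from HCC1569 and TDF cells treated with compounds at 10 µM for 24 h at 37 °C in triplicate, then fixed in 3.7% formaldehyde and stained with a rabbit anti-H1.0 antibody, an AlexaFluor 647 secondary and DAPI.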
Compound `Cc1cc(C)c(S(=O)(=O)Nc2cccc(C(F)(F)F)c2)c(C)c1` had a cell number of 99.3.
Take `CC1(C)CCC(C)(C)c2cc(C(=O)Nc3ccc(C(=O)O)cc3)ccc21`: the cell number is 101.
As for `CC(C=CC1=C(C)CCCC1(C)C)=CC=CC(C)=CC(=O)Nc1ccc(O)cc1` [Fenretinide], the cell number was 51.1.
In turn, `CC(CCC(=O)NCCS(=O)(=O)O)C1CCC2C3C(O)CC4CC(O)CCC4(C)C3CC(O)C12C` (stereo not given) [Taurocholic acid] registered a cell number of 101.
In turn, `O=C(O)c1cc(O)ccc1O` [Gentisic acid] yielded a cell number of 104.
The same measure for `O=C1CC(=O)c2c(Cl)c(Cl)c(Cl)c(Cl)c21` [4,5,6,7-tetrachloro-1H-indene-1,3(2H)-dione]: 101.
`CCCCCCCCCCCCCCCCCC(=O)NCC(COP(=O)([O-])OCC[N+](C)(C)C)OC` (racemic) [rac-2-Methoxy-3-octadecanamido-1-propylphosphocholine] had a cell number of 101.
The same measure for `CN(c1ncccc1CNc1nc(Nc2ccc3c(c2)CC(=O)N3)ncc1C(F)(F)F)S(C)(=O)=O`: 54.6; for `CS(=O)(=O)c1ccc(C(O)C(COC(=O)CN)NC(=O)C(Cl)Cl)cc1` (stereo not given) [Thiamphenicol glycinate]: 105.
The same measure for `CCCCCCC=CC=CCCCCCCCC(=O)O` [9(Z), 11(Z)-octadecadienoic acid]: 99.8; for `CCC1OC(=O)C(C)C(OC2CC(C)(OC)C(O)C(C)O2)C(C)C(OC2OC(C)CC(N(C)C)C2O)C(C)(O)CC(C)C(=NOCOCCOC)C(C)C(O)C1(C)O` (stereo not given) [Roxithromycin]: 106.
`Br.Br.N=C(N)SCCc1cnc[nH]1` [Imetit dihydrobromide] showed a cell number of 103.
Compound `CC(C=CC1=C(C)CCCC1(C)C)=CC=CC(C)=CC(=O)O` [Retinoic acid] registered a cell number of 104.
Take `CCc1[nH]c(-c2ccc(OC)cc2)nc1-c1ccncc1`: the cell number was determined as 98.5.
The same measure for `CCCCCC(=O)C=CC=CCCCCCCCC(=O)O` [13-Ketooctadecadienoioc acid]: 99.9; for `CNc1ncnc2c1ncn2C1OC(CO)C(O)C1O` (stereo not given) [N6-Methyladenosine]: 95.6.
Then `C=CCc1ccccc1OCC(O)CNC(C)C.Cl` (stereo not given) [Alprenolol hydrochloride], with 96.8.
Regarding `CC12CCC(=O)C=C1CCC1C2C(=O)CC2(C)C1CCC2(O)C(=O)CO` (stereo not given) [Cortisone], the cell number was 87.8.
Then `CCCCCC=CCC(O)C=Cc1cccc(CC(O)CCCCO)n1` (stereo not given), with 98.7 ± 2.
`CC(C)(C(=O)O)c1ccc(C(O)CCCN2CCC(C(O)(c3ccccc3)c3ccccc3)CC2)cc1.Cl` (stereo not given) [Fexofenadine hydrochloride]: the cell number came out at 105.
Then `CC12C=CC(=O)C=C1CCC1C3CC(O)C(O)(C(=O)CO)C3(C)CC(O)C12F` (stereo not given) [Triamcinolone], with 97.5 ± 4.1; and `O=C(CCCN1CCC(O)(c2cccc(C(F)(F)F)c2)CC1)c1ccc(F)cc1` [Trifluperidol], with 100; and `CC(C)n1cnc2c(NCc3ccccc3)nc(NCCCO)nc21` [Bohemine], with 91.4.
The same measure for `CC(C)(Sc1ccc(CCN(CCCCC2CCCCC2)C(=O)NC2CCCCC2)cc1)C(=O)O`: 101.
`C[N+](C)(C)CCOC(N)=O.[Cl-]` [Carbachol] came in with a cell number of 105.
Then `CN(C)CCCCSC(=N)N.Cl.Cl`, with 99.3; and `Cl.N=C(N)c1ccccc1` [Benzamidine hydrochloride], with 100.
Then `CC(N)(COP(=O)(O)O)C(=O)O` (stereo not given) [2-methyl-O-phosphonoserine], with 97.7; and `O=C(NC(NC(=S)Nc1ccc(F)c([N+](=O)[O-])c1)C(Cl)(Cl)Cl)C(c1ccccc1)c1ccccc1` (stereo not given), with 58.2.
Then `Brc1c(Br)c(Br)c2[nH]cnc2c1Br` [4,5,6,7-tetrabromo-1H-benzimidazole], with 69.9; and `CNCCC(Oc1ccc(C(F)(F)F)cc1)c1ccccc1.Cl` (stereo not drawn) [R-(-)-Fluoxetine hydrochloride], with 92.
For `CC(=O)OC1(C(C)=O)CCC2C3CC(C)C4=CC(=O)CCC4(C)C3CCC21C` (stereo not given) [Medroxyprogesterone 17-Acetate], the cell number came to 105.
Then `Nc1c2c(nc3ccccc13)CCCC2O.O=C(O)C=CC(=O)O` (stereo not given) [Hydroxytacrine maleate], with 104.
Then `O=P(O)(O)C(O)(Cc1cccnc1)P(=O)(O)O` [Risedronic acid], with 110; and `O=C(Nc1cccc(C(F)(F)F)c1)Nc1cc(S(=O)(=O)NC2CC2)ccc1-c1ccsc1`, with 91.2.
